High-throughput results deposited in PubChem by National Center for Advancing Translational Sciences (NCATS).
Pf growth 48h – inhibits P. falciparum growth in the first generation, 48 h | Potency, µM (top dose mostly 28.7 µM), hits mostly inhibitors | AID 504832 | P. falciparum luciferase growth in erythrocytes, 48 h | hit rate 5.9% among 310,000
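Cell-based growth assay: transgenic P. falciparum expressing firefly luciferase, cultured in red cells within RPMI 1640 containing 0.5% w/v Albumax, 24 mM bicarbonate and gentamycin. A drop in luciferase activity indicates inhibition.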
Pf growth 96h – inhibits malaria parasite growth, 96 h; P. falciparum luciferase reporter growth, 96 h; Potency, µM (titrated, usually from 28.7 µM), most hits filed as inhibitors; hit rate 6.9% among 320,000; AID 504834
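Readout is luminescence from an integrated firefly luciferase in P. falciparum. Red cells, 2% hematocrit and 0.05% parasitemia final, were cultured with compound through two parasite generations (96 hours) at 37 C, 5% CO2.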
AmpC detergent – blocks E. coli AmpC beta-lactamase in detergent assay; AID 485294; hit rate 0.041% among 370,000; AmpC hydrolysis of nitrocefin, absorbance 480 nm, 0.01% Triton; Potency, µM (doses to about 114 µM), actives largely listed as inhibitors; P00811; also: nearly all actives have a fitted effect of over 25% in size
Target sequence (P00811 whole entry, looked up): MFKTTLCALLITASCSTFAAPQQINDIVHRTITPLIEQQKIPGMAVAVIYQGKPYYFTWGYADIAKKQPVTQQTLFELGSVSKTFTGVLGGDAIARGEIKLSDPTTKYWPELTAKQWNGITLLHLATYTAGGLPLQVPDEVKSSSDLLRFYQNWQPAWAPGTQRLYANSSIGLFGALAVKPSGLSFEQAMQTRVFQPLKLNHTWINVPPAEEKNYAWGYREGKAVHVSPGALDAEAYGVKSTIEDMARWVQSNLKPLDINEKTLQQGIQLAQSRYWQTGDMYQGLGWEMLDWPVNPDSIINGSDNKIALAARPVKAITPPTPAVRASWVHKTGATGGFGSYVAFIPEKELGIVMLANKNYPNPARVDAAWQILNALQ
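20 mM phosphate pH 7.0 + 0.01% (detergent screen) or 0.0001% Triton X-100; 5.3 nM AmpC reagent; cpd preinc 15 min RT; nitrocefin (800 uM stock) to start; A480 q20 s × 4 min; Activity was normalised to no-enzyme and no-compound control wells.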
Sm TGR block – inhibitors of Schistosoma mansoni thioredoxin glutathione reductase; hit rate 3% among 360,000; Potency, µM (highest dose often 114 µM), most hits filed as inhibitors; purified TGR, DTNB reduction, TNB absorbance 405 nm; also: nearly all actives have a fitted effect of over 60% in size
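Kinetic colorimetric format: TGR-catalysed, NADPH-driven DTNB reduction monitored via TNB absorbance. Enzyme dispensed at 20 nM; compound exposure 15 min at room temperature before reaction start.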
SARS PLP yeast – SARS-CoV PLP inhibition in yeast | S. cerevisiae expressing SARS-CoV PLpro, growth rescue | Potency, µM (titrated, usually from 32.9 µM), usual class: activators | hit rate 0.19% among 330,000; calls by dose curve; also: nearly all actives have a fitted effect of over 55% in size
AmpC no deterg – blocks E. coli AmpC beta-lactamase in detergent-free assay; P00811; AmpC nitrocefin hydrolysis, absorbance 480 nm, 0.0001% Triton; Potency, µM (series often up to 57.1 µM), most hits filed as inhibitors; hit rate 0.52% among 330,000; AID 485341; also: nearly all actives have a fitted effect of over 20% in size
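AmpC (5.3 nM in the dispensed reagent) in 20 mM phosphate pH 7.0 with 0.01% (detergent screen) or 0.0001% Triton X-100 was preincubated with compounds for 15 min at room temperature. Nitrocefin was then added from an 800 uM solution, and hydrolysis was followed at 480 nm.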
A number is an active result; . = inactive; ? = inconclusive; / = no result given; [ ] = remark or other dose. Shown are actives, neighbours in structure and some others; about 12% of the full set was active somewhere. Unless noted, calls follow the shape of the dose curve; as a rule, active = well fitted curve in the direction sought with a large enough effect; inconclusive = small, poorly fitted or top-dose-only effect, or another doubt; inactive = no such curve, though single readings can be large; an effect the other way counts as inactive or inconclusive.

SMILES	Pf growth 48h	Pf growth 96h	AmpC detergent	Sm TGR block	SARS PLP yeast	AmpC no deterg
CC(=O)c1cc2c(cc1NC(=O)CCn1cnnn1)OCO2	.	?	.	50µM	.	.
CCOc1ccccc1CN1CCc2nc(Nc3ccc4c(c3)OCCO4)ncc2C1	/	/	.	.	/	/
CC(C)CC1=C/C(=C/c2ccc(-c3ccccc3)o2)C(=O)O1	?	?	?	13µM	.	32µM
COc1ccccc1OCCCn1cc(C(=O)C2CC2)c2ccccc21	12µM	?	.	.	.	.
O=C(NCc1n[nH]c(=S)n1-c1ccc(Cl)c(Cl)c1)c1ccco1	?	15µM	.	.	.	.
CCn1ccc2cc(S(=O)(=O)N3CCCN(C(=O)NCCOC)CC3)ccc21	/	/	.	?	/	/
Cc1ccc(CN2C3CCCC2CC(NC(=O)c2ccc(F)cc2)C3)cc1 (configuration not stated)	10µM	.	.	.	.	.
CCn1c(=O)c(C(=O)Nc2nc3ccccc3[nH]2)c(O)c2ccccc21	?	.	.	.	.	.
COCCNC(=O)CSc1nc(-c2cc(OC)c(OC)c(OC)c2)[nH]c1-c1ccc(Cl)cc1	/	/	.	.	/	/
CCCCNCC(=O)Nc1ccc(NC(=O)CNCCCC)cc1	?	11.7µM	.	.	.	.
S=C(NCCc1ccccc1)Nc1nccs1	.	?	.	2.2µM	.	.
CSc1c(CC(=O)Nc2ccccc2Cl)n(Cc2ccccc2)c2ccccc12	?	?	.	.	.	.
Cc1cccc(Oc2ccc(S(=O)(=O)N3CCCCC3)cc2NC(=O)C2=COCCO2)c1	13.1µM	?	.	.	/	.
O=C(Nc1cc(C(F)(F)F)ccc1N1CCOCC1)c1ccccc1	.	/	.	.	.	.
COc1ccc(CNC(=O)C(NC(C)=O)C(=O)Nc2ccc(C(C)C)cc2)cc1 (configuration not stated)	?	.	?	.	.	.
CCC(C)Oc1cccc(C(=O)Nc2ccccc2N2CCOCC2)c1 (configuration not stated)	10.4µM	.	.	.	.	.
CC1=C(C(=O)O)N2C(=O)[C@@H](NC(=O)[C@H](N)c3ccccc3)[C@H]2SC1	.	.	.	.	.	.
CCOC(=O)c1c(C)[nH]c(C)c1S(=O)(=O)N(C)CC(=O)Nc1ccc(C)c(F)c1	/	/	.	.	/	/
Clc1ccc(CNC2CCCC2)cc1	/	.	.	.	.	.
CN1CCc2c(sc3nc(SCC(=O)NCc4ccco4)n(-c4ccccc4)c(=O)c23)C1	9.3µM	0.93µM	.	.	.	.
CC1CCN(S(=O)(=O)c2cc(C(=O)N3CCN(c4cccc(Cl)c4)CC3)n(C)c2)CC1	/	/	.	.	/	/
COc1ccc(Cl)cc1C(=O)n1cnc2ccccc21	.	?	.	.	.	.
CSCC[C@H](NC(=O)OC(C)(C)C)c1nnc(SCC(=O)Nc2c(C)cccc2C)o1	/	?	.	.[11.4 µM]	.	.
CC(=O)NC(=S)Nc1cc(C(F)(F)F)ccc1N1CCOCC1	.	.	.	.	.	.
CCCc1cc(C(=O)Nc2cccc(Cl)c2C)no1	.	.	?	.	.	.
SMILES	Pf growth 48h	Pf growth 96h	AmpC detergent	Sm TGR block	SARS PLP yeast	AmpC no deterg
CC(C)C(c1nnnn1C(C)(C)C)N1CCC(Cc2ccccc2)CC1 (configuration not stated)	9.3µM	.	?	.	.	.
CCCCC(CCC(=O)O)(C(=O)OCC)c1csc(Nc2ccc(C)cc2)n1 (configuration not stated)	.	4.65µM	.	.	.	.
Cc1nn(C(C)C(=O)NC2C(=O)N3C(C(=O)O)=C(CSc4nnnn4C)CSC23)cc1Cl (configuration not stated)	.	.	.	2.24µM	.	.
O=C(NCc1ccc2c(c1)OCO2)c1cccc(S(=O)(=O)N2CCCC2)c1	.	.	.	.	.	.
COc1ccc(-c2c(-c3ccccc3OC)oc3ccccc23)cc1F	2.9µM	2.6µM	.	.	.	.
Cc1cc(C)cc(COc2ccc3c(C)c(CC(=O)O)c(=O)oc3c2C)c1	/	.	.	.	.	.
CN1CCc2nc(SCC(=O)Nc3cccc(F)c3)c(C#N)c(-c3cccs3)c2C1	13µM	10µM	.	20µM	.	.
COC(=O)C1=C(c2ccc(OC)c(OC)c2)C[C@@H]2CC[C@H]1N2C(=O)NCc1ccc(F)cc1	.	?	.	.	.	.
O=[N+]([O-])c1c(NCCCO)cc(N2CCN(Cc3ccc4c(c3)OCO4)CC2)c2nonc12	?	.	.	.	.	.
COC(=O)c1c(NC(=O)c2cccc(N3C(=O)CCC3=O)c2)sc2c1CCN(C(C)=O)C2	.	9.3µM	.	.	.	.
Cc1cc(C)cc(NC(=O)Nc2cccnc2)c1	?	.	.	.	.	.
COC(=O)N1C(=O)[C@@](c2ccccc2)(C(C)C)N1C(=O)OC	.	.	.	35µM	.	.
O=C(CCC1CCCC1)Nc1cc(C(F)(F)F)ccc1N1CCOCC1	12µM	13µM	.	.	.	.
O=C(Nc1nnc(SCC(=O)N2CCOCC2)s1)C1CC(=O)N(c2ccccc2)C1 (configuration not stated)	.	?	.	.	.	.
Cc1cc(C)n(C(=O)CCCn2nc(C)c([N+](=O)[O-])c2C)n1	.	.	.	.	.	.
Cc1ccc(-c2nnc(SC(C)C(=O)NCC3CCCO3)nc2-c2ccc(C)cc2)cc1 (configuration not stated)	13µM	9.3µM	.	.	.	.
CCOC(=O)C1(Cc2cccc(OC)c2)CCCN(C(=O)c2cc(C)on2)C1 (configuration not stated)	.	6.6µM	.	.	.	.
COc1cn(CC(=O)Nc2c(C)cc(C)cc2C)c(CN2CCCCC2)cc1=O	/	/	.	.	/	/
CC(=O)Nc1cc2c(s1)c1cnn(Cc3ccccc3F)c(=O)c1n2C	.	.	.	.	.	.
COc1ccc(/C=C2/Sc3ccc(C(=O)NCCN4CCCCCC4)cc3NC2=O)cc1	9.28µM	?	.	.	.	.
C/C=C\C=C\C(=O)N1CC2(CC(c3cccc(NC(=O)COc4ccc(Cl)cc4)c3)=NO2)C[C@H]1C(N)=O (some centres not stated)	13µM	10µM	.	7.1µM	.	.
